Several values for one entry are separate records, joined by “and”; a condition that tells them apart may be missing. Identical values can stand only once. Records with an inconclusive call do not appear. Activity calls are given as the source filed them. Unless noted, the call rests on the fitted dose curve; in most records, active means well fitted curve in the direction sought with a large enough effect in the repeat runs; inconclusive means weak or mixed curves; inactive means no such curve, though single readings can be large; an effect the other way counts as inactive or inconclusive.
What was measured:
[1] = target: Estrogen receptor beta (Homo sapiens) (UniProt Q92731); assay: qHTS assay to identify small molecule agonists of the estrogen receptor beta (ER-beta) signaling pathway (AID 1259377; active means well fitted activation curve with a large enough effect in the signal ratio in the repeat runs, not every such curve was filed as active; the % refers to the signal ratio)
Sequence of Estrogen receptor beta (Homo sapiens) (Q92731 whole entry, looked up): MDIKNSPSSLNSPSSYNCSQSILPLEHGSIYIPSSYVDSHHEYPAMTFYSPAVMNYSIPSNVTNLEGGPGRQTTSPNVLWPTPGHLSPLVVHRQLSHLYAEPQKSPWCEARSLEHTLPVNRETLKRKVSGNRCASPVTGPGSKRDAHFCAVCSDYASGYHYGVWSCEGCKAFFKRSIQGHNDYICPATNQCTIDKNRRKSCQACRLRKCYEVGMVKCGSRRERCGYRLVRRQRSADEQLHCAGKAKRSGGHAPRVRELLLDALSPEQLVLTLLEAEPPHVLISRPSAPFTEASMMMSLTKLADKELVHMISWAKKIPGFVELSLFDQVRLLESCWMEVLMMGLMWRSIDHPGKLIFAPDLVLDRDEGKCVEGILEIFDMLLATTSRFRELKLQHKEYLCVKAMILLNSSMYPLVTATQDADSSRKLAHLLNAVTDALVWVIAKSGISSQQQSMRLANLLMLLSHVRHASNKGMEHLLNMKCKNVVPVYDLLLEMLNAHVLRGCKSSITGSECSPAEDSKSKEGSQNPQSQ
In short: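 Ratiometric beta-lactamase FRET read-out came after 2 h substrate loading at room temperature. It followed 16 h compound treatment at 37C of GripTite HEK293T cells carrying a UAS-bla reporter, plated in 2% charcoal-stripped FBS medium.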

[2] = target: Estrogen receptor beta (Homo sapiens) (UniProt Q92731); assay: qHTS assay to identify small molecule antagonists of the estrogen receptor beta (ER-beta) signaling pathway (AID 1259378; active means well fitted inhibition curve with a large enough effect in the signal ratio in the repeat runs, not every such curve was filed as active; the % refers to the signal ratio; further: potency means the concentration at half of the fitted maximal effect)
In short: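 ER-beta-UAS-bla HEK293T (GripTite) cells in 2% charcoal-stripped FBS medium were preincubated 6 hr at 37C, dosed with compound, then stimulated with 1 nM E2 (final) for 16 hr; beta-lactamase reporter read by B/G FRET fluorescence after 2 hr substrate loading.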

[3] = qHTS assay to identify small molecule agonists of the androgen receptor (AR) signaling pathway in the presence of an antagonist - cell viability counter screen (AID 1259379); further: nearly all actives have a fitted effect of over 25% in size; further: potency means the concentration at half of the fitted maximal effect
In short: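 Cytotoxicity is assessed by CellTiter-Fluor in MDA-kb2 cells carrying an MMTV-driven luciferase reporter. Cells receive 3.0uM nilutamide plus compounds at 15 concentrations and incubate 16 hr at 37C without CO2 before fluorescence reading.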

[4] = qHTS assay to identify small molecule antagonists of the estrogen receptor beta (ER-beta) signaling pathway - cell viability counter screen (AID 1259382); further: nearly all actives have a fitted effect of over 55% in size; further: potency means the concentration at half of the fitted maximal effect
In short: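 Cytotoxicity counter screen multiplexed with the beta-lactamase antagonist assay: GripTite HEK293T ER-beta-bla cells were treated 16 hr with test chemicals in the presence of 1nM 17-beta-estradiol, and viability was measured by CellTiter-Glo.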

[5] = target: Estrogen receptor (Homo sapiens) (UniProt P03372); assay: qHTS assay to identify small molecule agonists of the estrogen receptor alpha (ER-alpha) signaling pathway in the presence of an antagonist (AID 1259383; calls by dose curve; further: top concentration of the series differs between compounds; nearly all actives have a fitted effect of over 15% in size)
Sequence of Estrogen receptor (Homo sapiens) (P03372 whole entry, looked up): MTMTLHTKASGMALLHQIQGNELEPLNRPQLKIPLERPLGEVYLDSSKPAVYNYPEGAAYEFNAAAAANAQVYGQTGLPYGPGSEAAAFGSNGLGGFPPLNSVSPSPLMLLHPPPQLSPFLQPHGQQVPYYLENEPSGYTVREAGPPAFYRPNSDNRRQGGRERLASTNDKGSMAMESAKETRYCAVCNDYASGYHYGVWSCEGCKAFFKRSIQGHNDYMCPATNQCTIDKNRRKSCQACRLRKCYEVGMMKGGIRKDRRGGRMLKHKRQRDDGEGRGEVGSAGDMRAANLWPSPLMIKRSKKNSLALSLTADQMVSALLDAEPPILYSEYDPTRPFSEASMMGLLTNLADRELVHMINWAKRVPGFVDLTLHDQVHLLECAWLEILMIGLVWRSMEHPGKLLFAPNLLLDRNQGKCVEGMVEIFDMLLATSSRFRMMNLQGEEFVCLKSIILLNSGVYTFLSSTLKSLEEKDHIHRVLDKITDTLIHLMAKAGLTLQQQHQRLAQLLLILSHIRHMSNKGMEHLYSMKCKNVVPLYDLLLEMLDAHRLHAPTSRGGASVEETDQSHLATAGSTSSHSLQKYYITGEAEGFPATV
In short: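 Agonist-mode confirmation in the presence of the ER antagonist ICI-182,780 at 10.0nM final. Breast-derived VM7Luc4E2 reporter cells were exposed to compounds for 22hr, and ERE-driven luciferase was quantified by luminescence.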

[6] = qHTS assay to identify small molecule agonists or antagonists of the thyroid stimulating hormone receptor (TSHR) signaling pathway - wild type cell line counter screen (AID 1259384; calls by dose curve)
In short: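 Wild-type HEK293 cells were plated 18 h at 37 C/5% CO2, pin-dosed with compound plus Ro20-1724 medium, held 30 min at room temperature, then given cAMP-d2 and anti-cAMP-cryptate; fluorescence was read after 1 h. Fifteen concentrations, triplicate.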

[7] = target: Thyrotropin receptor (Homo sapiens) (UniProt P16473); assay: qHTS assay to identify small molecule antagonists of the thyroid stimulating hormone receptor (TSHR) signaling pathway (AID 1259385; calls by dose curve; further: nearly all actives have a fitted effect of over 20% in size)
Sequence of Thyrotropin receptor (Homo sapiens) (P16473 whole entry, looked up): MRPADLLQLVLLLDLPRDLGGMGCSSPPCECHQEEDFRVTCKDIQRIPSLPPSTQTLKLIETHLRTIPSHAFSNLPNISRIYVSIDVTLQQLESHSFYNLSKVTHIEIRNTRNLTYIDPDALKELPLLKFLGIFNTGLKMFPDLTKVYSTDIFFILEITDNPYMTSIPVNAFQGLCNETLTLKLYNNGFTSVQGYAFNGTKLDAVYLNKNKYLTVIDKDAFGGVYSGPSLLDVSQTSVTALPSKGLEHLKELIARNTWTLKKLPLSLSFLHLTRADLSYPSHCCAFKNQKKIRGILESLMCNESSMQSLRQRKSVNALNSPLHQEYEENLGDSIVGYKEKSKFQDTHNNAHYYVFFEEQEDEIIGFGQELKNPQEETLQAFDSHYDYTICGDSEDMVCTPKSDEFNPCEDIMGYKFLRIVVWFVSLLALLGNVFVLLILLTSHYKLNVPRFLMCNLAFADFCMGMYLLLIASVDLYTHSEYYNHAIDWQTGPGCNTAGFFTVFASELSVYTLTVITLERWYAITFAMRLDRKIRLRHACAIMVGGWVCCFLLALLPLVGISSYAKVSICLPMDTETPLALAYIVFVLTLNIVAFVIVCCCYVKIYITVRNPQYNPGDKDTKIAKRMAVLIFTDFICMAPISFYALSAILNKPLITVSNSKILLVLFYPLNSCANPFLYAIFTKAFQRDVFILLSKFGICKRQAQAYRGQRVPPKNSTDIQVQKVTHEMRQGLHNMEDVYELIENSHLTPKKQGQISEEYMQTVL
In short: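 TSHR-HEK293 cells were plated and held 18 h at 37C/5% CO2, then given compound plus Ro20-1724 and stimulated with TSH at 1.5 ng/mL final. After 30 min at room temperature, cAMP was detected with cAMP-d2/anti-cAMP-cryptate (1 h) by fluorescence.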

[8] = qHTS assay to identify small molecule agonists of the estrogen receptor alpha (ER-alpha) signaling pathway in the presence of an antagonist - cell viability counter screen (AID 1259386);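 further: series mostly up to about 92 µM; cells exposed to compounds for 22 h at 37 °C before the viability read; nearly all actives have a fitted effect of over 30% in size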
In short: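 Cytotoxicity was measured in parallel with the ERE-luciferase agonist screen, in the same wells. The cells were VM7Luc4E2, which endogenously express ER-alpha, and treatment was with compounds plus 10.0nM ICI-182,780 for 22hr.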

[9] = target: Progesterone receptor (Homo sapiens) (UniProt P06401); assay: qHTS assay to identify small molecule agonists of the progesterone receptor (PR) signaling pathway (AID 1346784; calls by dose curve; further: nearly all actives have a fitted effect of over 30% in size)
Sequence of Progesterone receptor (Homo sapiens) (P06401 whole entry, looked up): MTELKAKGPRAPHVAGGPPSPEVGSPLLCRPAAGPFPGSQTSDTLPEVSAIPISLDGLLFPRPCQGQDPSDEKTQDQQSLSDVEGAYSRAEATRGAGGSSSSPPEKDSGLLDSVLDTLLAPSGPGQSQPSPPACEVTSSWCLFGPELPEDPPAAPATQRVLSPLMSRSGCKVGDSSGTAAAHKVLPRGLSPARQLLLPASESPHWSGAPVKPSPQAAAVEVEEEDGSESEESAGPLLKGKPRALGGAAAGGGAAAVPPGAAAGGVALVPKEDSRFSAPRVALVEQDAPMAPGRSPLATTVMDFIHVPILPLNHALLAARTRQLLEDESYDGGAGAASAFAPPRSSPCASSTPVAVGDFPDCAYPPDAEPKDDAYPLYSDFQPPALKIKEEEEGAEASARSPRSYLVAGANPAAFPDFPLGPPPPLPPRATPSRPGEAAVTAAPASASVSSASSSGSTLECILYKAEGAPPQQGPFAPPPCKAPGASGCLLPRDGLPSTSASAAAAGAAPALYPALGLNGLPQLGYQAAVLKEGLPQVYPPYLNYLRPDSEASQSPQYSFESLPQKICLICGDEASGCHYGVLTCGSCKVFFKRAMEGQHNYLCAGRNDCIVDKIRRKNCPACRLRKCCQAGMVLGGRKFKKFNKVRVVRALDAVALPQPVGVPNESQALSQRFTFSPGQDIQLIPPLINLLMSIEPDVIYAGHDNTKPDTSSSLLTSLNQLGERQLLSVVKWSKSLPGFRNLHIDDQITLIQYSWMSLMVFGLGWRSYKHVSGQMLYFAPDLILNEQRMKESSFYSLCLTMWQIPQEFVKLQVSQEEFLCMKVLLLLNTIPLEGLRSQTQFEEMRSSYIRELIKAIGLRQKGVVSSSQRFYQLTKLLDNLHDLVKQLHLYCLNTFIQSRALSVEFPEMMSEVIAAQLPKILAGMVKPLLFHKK
In short: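 Agonist qHTS: compounds pinned onto 3,000 PR-UAS-bla HEK 293T cells per well in charcoal-stripped serum medium, 16hr at 37C, then beta-lactamase activity measured by LiveBLAzer FRET fluorescence after 2 hours at room temperature.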

[10] = target: Progesterone receptor (Homo sapiens) (UniProt P06401); assay: qHTS assay to identify small molecule antagonists of the progesterone receptor (PR) signaling pathway (AID 1346795; active means well fitted inhibition curve with a large enough effect in the signal ratio in the repeat runs, not every such curve was filed as active; the % refers to the signal ratio; further: potency means the concentration at half of the fitted maximal effect)
In short: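 Antagonist mode with agonist R5020 at 1 nM final and 16 hr incubation at 37C. Reporter was beta-lactamase driven by UAS in HEK293T (PR-UAS-bla), 2% charcoal-stripped serum; signal from LiveBLAzer FRET substrate, 2 hr at room temperature.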

[11] = qHTS assay to identify small molecule antagonists of the progesterone receptor (PR) signaling pathway - cell viability counter screen (AID 1346798); further: nearly all actives have a fitted effect of over 50% in size; further: potency means the concentration at half of the fitted maximal effect
In short: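 Cytotoxicity read as CellTiter-Glo luminescence (30 min, room temperature) in the same wells as the beta-lactamase readout. HEK293T PR-UAS-bla cells in charcoal-stripped 2% FBS received compound and R5020, then 16 h at 37C, 5% CO2.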

[12] = qHTS assay to identify small molecule agonists of the progesterone receptor (PR) signaling pathway - cell viability counter screen (AID 1346799; calls by dose curve; further: nearly all actives have a fitted effect of over 45% in size; further: potency means the concentration at half of the fitted maximal effect)
In short: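 Cytotoxicity measured by CellTiter-Glo luminescence (30 min, RT) in the same wells as the PR beta-lactamase agonist read. Those HEK293T cells had 16 h compound treatment at 37 C in 2% charcoal-stripped FBS medium.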

[13] = qHTS assay to identify small molecule antagonists of the TGF-beta/Smad signaling pathway - cell viability counter screen (AID 1346824); further: nearly all actives have a fitted effect of over 50% in size
In short: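 SBE-bla HEK 293T cells were plated overnight at 37 C, then given compounds in DMSO plus TGF-beta1 (added as 0.25 ng/mL solution) for 5 hr. After the bla read, CellTiter-Glo was added to the same wells and luminescence read after 30 min at room temperature.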

[14] = qHTS assay to identify small molecule agonists of the TGF-beta/Smad signaling pathway - cell viability counter screen (AID 1346829); further: top concentration of the series differs between compounds; nearly all actives have a fitted effect of over 45% in size
In short: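 After overnight seating at 37 C and 5% CO2, reporter cells got compounds for 5 hr and FRET substrate for 2 hr; cell viability then came from CellTiter-Glo luminescence.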

[15] = qHTS assay to identify small molecule agonists of the TGF-beta/Smad signaling pathway (AID 1346859; active means well fitted activation curve with a large enough effect in the signal ratio in the repeat runs, not every such curve was filed as active; the % refers to the signal ratio; further: series mostly up to about 77 µM)
In short: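 Fluorescence (ex 405 nm; em 460 and 530 nm) was read 2 h after LiveBLAzer FRET substrate at RT. The preceding compound treatment of overnight-plated SBE-bla HEK293T cells lasted 5 h at 37 C.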

[16] = target: Thyrotropin-releasing hormone receptor (Homo sapiens) (UniProt P34981); assay: qHTS assay to identify small molecule antagonists of the thyrotropin-releasing hormone receptor (TRHR) signaling pathway (AID 1346877; active means well fitted inhibition curve with a large enough effect in the repeat runs, not every such curve was filed as active; further: series mostly up to about 51 µM)
Sequence of Thyrotropin-releasing hormone receptor (Homo sapiens) (P34981 whole entry, looked up): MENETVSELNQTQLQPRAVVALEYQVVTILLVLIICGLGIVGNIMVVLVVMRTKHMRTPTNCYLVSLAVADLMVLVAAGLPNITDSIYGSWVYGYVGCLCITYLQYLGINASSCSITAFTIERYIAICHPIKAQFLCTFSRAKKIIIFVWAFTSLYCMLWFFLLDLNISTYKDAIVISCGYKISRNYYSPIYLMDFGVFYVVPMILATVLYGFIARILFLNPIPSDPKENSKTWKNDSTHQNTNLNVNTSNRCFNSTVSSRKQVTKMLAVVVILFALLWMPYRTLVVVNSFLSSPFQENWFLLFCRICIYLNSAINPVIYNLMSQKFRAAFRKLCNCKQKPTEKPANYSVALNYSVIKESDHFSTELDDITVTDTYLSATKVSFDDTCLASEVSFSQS
In short: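 Antagonism is measured as suppression of the calcium response to 1 nM TRH in TRHR-HEK293 cells that have been dye-loaded for 2 h at 37 °C after overnight plating. Each compound is tested at 15 concentrations in triplicate.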

[17] = target: Thyrotropin-releasing hormone receptor (Homo sapiens) (UniProt P34981); assay: qHTS assay to identify small molecule agonists of the thyrotropin-releasing hormone receptor (TRHR) signaling pathway (AID 1346891; calls by dose curve; further: series mostly up to about 58 µM)
In short: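 Agonist-mode intracellular calcium readout: kinetic fluorescence over 3 min at 1 s intervals after compound addition to TRHR-HEK293 cells (18 h seeded, 2 h dye-loaded at 37 C). Fifteen concentrations, triplicates.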

[18] = Human pregnane X receptor (PXR) small molecule agonists, qHTS cell viability counter screen (AID 1346977); further: nearly all actives have a fitted effect of over 50% in size; further: potency means the concentration at half of the fitted maximal effect
In short: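 Same-well viability read: CellTiter-Fluor added after 23 hr compound exposure, fluorescence measured 1 hr later. Cells were PXR-Luc HepG2 seeded at 2,000/well in 5% charcoal-stripped FBS medium, rested 5 hr before dosing at 37 C.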

[19] = qHTS assay to identify small molecule agonists of the estrogen receptor beta (ER-beta) signaling pathway - cell viability counter screen (AID 1259380); further: nearly all actives have a fitted effect of over 30% in size; further: potency means the concentration at half of the fitted maximal effect
In short: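 Cytotoxicity is measured in parallel with the reporter screen: after 16 hr compound exposure at 37C and a 2 hr LiveBLAzer step, CellTiter-Glo is added to the same ER-beta-UAS-bla HEK293T wells and luminescence read after 30 min.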

Measured: Potency

CC(C)c1ccc(O)c(C(C)C)c1
inactive: [1] | [2] | [3] | [4] | [5] | [6] | [7] | [8] | [9] | [10] | [11] | [12] | [13] | [14] | [15] | [16] | [17] | [18]

O=C1Nc2ccc(Cl)cc2[C@@](C#CC2CC2)(C(F)(F)F)O1
inactive: [1] | [3] | [5] | [6] | [7] | [8] | [12] | [14] | [15] | [16] | [17]
active: [2] 23.7 µM | [10] 7.5 µM

CCN(CC)CCOc1ccc(C(O)(Cc2ccc(Cl)cc2)c2ccc(C)cc2)cc1 (stereo not given)
inactive: [1] | [5] | [6] | [8] | [9] | [15] | [16] | [17]
active: [2] 10.6 µM | [19] 26.6 µM | [4] 29.8 µM | [11] 26.6 µM | [12] 23.7 µM | [18] 26.6 µM

COc1cc(C(=O)NS(=O)(=O)c2ccccc2C)ccc1Cc1cn(C)c2ccc(NC(=O)OC3CCCC3)cc12
inactive: [1] | [3] | [5] | [6] | [8] | [9] | [11] | [12] | [13] | [15] | [16] | [17]
active: [2] 13.3 µM | [19] 13.3 µM

CCCCCCCCCC(=O)N(C)C
inactive: [1] | [2] | [3] | [19] | [4] | [6] | [7] | [8] | [9] | [10] | [12] | [13] | [15] | [16] | [17] | [18]

C=CC(=O)OCCN(CC)CC
inactive: [1] | [2] | [3] | [19] | [5] | [6] | [7] | [9] | [10] | [11] | [13] | [14] | [15] | [18]

CC(=O)c1ccccc1N
inactive: [1] | [2] | [3] | [19] | [5] | [6] | [7] | [9] | [10] | [11] | [12] | [13] | [14] | [15] | [16] | [17] | [18]

CC(C)(C)c1cc(/C=C2\SC(=N)NC2=O)cc(C(C)(C)C)c1O
inactive: [1] | [3] | [4] | [5] | [6] | [7] | [13] | [14] | [15] | [16] | [17]
active: [2] 21.7 µM | [10] 61.1 µM | [18] 48.6 µM

CCCCCCC(C)Nc1ccc(Nc2ccccc2)cc1 (stereo not given)
inactive: [1] | [3] | [13] | [14] | [15] | [16] | [17]
active: [2] 48.6 µM | [10] 48.6 µM

Cc1occc1SSc1ccoc1C
inactive: [1] | [2] | [3] | [4] | [6] | [8] | [9] | [10] | [11] | [12] | [13] | [14] | [15] | [16] | [17] | [18]

CCCCOc1ccc(C(=O)CCN2CCCCC2)cc1
inactive: [1] | [2] | [4] | [5] | [6] | [8] | [9] | [10] | [11] | [12] | [13] | [14] | [15] | [17]
active: [3] 29.8 µM

O=C(O)CC(=O)O
inactive: [1] | [2] | [3] | [19] | [4] | [6] | [7] | [8] | [9] | [10] | [11] | [12] | [13] | [14] | [15] | [17] | [18]

CCCCC(CC)COC(=O)c1ccc(O)cc1 (stereo not given)
active: [2] 21.6 µM and 21.7 µM | [19] 61.1 µM | [4] 68.6 µM | [10] 30.5 µM and 27.3 µM
inactive: [1] | [3] | [6] | [7] | [9] | [11] | [12] | [14] | [15] | [16] | [17]

C/C=C/c1ccc(OC)c(OC)c1
inactive: [1] | [2] | [3] | [19] | [4] | [6] | [7] | [8] | [11] | [12] | [13] | [14] | [15] | [18]

COC(=O)NCCC[Si](OC)(OC)OC
inactive: [1] | [2] | [3] | [19] | [4] | [6] | [7] | [8] | [9] | [13] | [14] | [15] | [17] | [18]

Reference: PubChem BioAssay (Tox21)
